Laboratory results taken from the supplement of paper PMC6411743.
± gives the standard deviation of the averaged measurements. Of roughly 6,500 targets only a part is listed; those with the largest changes were picked by preference.

Compound: Nc1ncnc2c1ncn2[C@@H]1O[C@H](COP(=O)(O)OP(=O)(O)OP(=O)(O)O)[C@@H](O)[C@H]1O [adenosine triphosphate]
Experiment: NP40-soluble protein abundance relative to vehicle (solubility fold change) (ratio); higher = more soluble protein in presence of ATP
Method in brief: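 Crude Jurkat lysate, prepared by Dounce homogenisation, was exposed to eight concentrations from 0.1 to 10 mM for 10 min at room temperature and then 3 min at 37 °C. Solubilisation used 0.8% NP40 with benzonase for 60 min at 4 °C, followed by ultracentrifugation and TMT labelling of the supernatant for LC-MS/MS. After vsn normalisation of intensities, each value is the fold change against the detergent-processed vehicle within each replicate, across three independent experiments.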

Chain of UniProt P61586 (P61586 whole entry): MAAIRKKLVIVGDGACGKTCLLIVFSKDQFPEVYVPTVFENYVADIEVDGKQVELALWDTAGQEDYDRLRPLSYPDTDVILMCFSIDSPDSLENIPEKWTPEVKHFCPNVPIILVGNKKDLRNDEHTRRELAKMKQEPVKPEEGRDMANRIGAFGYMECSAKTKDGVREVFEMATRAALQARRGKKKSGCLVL
Chain of UniProt P50990 (P50990 whole entry): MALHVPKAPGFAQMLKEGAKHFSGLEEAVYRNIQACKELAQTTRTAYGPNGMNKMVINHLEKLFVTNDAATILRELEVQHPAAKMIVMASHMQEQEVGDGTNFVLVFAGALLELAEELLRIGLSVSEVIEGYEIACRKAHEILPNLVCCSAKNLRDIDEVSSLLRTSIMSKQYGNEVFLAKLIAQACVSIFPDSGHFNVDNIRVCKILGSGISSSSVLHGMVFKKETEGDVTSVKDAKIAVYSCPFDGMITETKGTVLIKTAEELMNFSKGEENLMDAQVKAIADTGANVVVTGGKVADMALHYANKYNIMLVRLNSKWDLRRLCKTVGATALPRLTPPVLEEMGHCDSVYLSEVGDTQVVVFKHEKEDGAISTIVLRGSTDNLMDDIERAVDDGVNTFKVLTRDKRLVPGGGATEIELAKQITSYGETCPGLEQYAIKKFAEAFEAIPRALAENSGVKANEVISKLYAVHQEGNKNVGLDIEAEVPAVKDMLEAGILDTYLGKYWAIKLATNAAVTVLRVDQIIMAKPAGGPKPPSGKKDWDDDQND
Chain of UniProt P61201 (P61201 whole entry): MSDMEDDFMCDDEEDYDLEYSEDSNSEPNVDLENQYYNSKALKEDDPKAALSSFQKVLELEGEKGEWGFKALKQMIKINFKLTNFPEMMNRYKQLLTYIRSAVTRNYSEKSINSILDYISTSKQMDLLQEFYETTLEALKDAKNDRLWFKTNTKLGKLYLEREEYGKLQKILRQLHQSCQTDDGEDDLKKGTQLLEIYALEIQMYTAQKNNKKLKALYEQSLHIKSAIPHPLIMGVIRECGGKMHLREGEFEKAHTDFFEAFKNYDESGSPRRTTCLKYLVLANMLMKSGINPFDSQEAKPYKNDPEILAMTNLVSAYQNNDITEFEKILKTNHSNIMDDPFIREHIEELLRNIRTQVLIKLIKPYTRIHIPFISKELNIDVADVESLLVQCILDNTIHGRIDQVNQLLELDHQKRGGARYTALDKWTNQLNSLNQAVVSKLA
Chain of UniProt P51809 (P51809 whole entry): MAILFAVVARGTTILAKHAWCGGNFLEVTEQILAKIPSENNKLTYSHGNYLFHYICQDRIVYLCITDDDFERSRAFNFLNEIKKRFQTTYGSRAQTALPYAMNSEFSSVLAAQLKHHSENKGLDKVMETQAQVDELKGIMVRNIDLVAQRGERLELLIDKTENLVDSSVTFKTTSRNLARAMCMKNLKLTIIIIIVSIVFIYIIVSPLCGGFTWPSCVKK
Chain of UniProt P83369 (P83369 whole entry): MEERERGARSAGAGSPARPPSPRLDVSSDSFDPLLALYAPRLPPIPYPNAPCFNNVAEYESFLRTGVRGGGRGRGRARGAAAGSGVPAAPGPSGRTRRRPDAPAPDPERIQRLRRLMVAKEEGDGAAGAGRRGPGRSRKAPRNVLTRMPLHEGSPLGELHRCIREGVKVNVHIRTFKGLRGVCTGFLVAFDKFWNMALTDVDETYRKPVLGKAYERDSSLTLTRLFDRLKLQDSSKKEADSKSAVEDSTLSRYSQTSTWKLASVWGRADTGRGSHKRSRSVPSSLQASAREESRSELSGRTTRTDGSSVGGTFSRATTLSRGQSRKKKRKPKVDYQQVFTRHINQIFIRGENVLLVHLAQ
Chain of UniProt P28161 (P28161 whole entry): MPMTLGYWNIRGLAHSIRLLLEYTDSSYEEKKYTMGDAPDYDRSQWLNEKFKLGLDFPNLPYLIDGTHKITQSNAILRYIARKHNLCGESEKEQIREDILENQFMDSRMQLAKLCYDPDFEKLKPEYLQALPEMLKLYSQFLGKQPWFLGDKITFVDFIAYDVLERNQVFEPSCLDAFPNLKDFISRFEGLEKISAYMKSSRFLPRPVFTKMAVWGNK
Chain of UniProt P23434 (P23434 whole entry): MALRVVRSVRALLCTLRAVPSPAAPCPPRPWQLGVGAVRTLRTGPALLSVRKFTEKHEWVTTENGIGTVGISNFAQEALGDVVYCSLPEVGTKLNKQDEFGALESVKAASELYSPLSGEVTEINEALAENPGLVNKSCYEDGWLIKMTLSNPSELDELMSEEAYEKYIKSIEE
Chain of UniProt O95757 (O95757 whole entry): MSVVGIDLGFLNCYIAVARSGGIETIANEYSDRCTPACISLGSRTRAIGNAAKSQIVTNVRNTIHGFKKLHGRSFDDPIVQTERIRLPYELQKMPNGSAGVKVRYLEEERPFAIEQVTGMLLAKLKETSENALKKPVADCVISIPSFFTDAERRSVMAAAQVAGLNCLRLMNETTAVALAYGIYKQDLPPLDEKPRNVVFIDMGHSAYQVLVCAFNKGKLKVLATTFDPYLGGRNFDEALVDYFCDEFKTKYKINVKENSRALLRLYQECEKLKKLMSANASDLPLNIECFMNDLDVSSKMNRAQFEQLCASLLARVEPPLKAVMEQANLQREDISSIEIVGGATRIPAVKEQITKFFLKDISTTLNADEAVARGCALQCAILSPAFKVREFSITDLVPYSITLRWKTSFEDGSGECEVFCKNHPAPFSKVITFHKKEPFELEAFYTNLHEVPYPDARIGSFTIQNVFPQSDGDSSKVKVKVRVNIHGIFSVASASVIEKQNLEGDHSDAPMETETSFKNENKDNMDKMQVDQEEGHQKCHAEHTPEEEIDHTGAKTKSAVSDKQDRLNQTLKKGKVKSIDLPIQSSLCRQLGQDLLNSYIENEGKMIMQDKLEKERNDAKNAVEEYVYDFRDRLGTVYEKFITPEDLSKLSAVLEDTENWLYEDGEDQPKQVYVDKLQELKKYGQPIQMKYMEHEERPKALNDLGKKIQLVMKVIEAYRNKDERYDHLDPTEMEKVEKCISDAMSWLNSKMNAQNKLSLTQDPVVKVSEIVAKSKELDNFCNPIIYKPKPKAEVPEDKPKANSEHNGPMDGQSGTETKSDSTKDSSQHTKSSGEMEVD
Chain of UniProt P20248 (P20248 whole entry): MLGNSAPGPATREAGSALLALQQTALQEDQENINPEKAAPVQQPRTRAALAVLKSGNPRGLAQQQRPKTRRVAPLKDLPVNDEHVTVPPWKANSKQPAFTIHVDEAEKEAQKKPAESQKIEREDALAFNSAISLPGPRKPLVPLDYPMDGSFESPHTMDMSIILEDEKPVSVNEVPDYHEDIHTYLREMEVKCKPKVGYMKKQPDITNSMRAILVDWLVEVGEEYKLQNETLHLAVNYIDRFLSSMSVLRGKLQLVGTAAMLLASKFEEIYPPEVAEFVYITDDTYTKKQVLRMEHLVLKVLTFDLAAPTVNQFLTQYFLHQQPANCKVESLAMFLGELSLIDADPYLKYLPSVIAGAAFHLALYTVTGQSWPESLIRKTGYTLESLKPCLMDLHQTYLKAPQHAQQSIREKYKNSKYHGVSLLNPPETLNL
Chain of UniProt O94906 (O94906 whole entry): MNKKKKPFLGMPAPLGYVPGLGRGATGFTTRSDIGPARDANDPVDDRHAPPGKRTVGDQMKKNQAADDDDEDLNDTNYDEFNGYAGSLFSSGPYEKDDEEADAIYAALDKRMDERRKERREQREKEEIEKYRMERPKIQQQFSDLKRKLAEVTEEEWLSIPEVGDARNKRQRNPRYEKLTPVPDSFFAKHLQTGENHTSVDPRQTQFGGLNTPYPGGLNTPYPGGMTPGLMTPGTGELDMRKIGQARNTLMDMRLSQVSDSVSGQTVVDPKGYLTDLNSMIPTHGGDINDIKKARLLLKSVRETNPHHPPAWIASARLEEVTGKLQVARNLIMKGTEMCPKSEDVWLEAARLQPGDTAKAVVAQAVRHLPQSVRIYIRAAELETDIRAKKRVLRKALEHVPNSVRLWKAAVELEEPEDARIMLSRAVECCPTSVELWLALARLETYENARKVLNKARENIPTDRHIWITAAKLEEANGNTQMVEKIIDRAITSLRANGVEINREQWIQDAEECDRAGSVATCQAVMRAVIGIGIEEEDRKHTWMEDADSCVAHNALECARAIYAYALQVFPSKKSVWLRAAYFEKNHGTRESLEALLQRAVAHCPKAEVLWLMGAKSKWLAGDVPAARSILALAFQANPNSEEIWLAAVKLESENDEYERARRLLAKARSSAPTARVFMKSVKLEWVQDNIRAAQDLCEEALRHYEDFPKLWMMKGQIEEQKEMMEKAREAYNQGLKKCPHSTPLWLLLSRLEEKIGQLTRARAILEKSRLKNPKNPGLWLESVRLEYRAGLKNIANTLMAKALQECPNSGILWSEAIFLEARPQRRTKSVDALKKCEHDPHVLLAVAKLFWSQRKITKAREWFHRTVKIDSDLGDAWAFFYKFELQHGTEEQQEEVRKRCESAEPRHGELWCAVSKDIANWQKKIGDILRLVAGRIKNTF
Chain of UniProt P67870 (P67870 whole entry, one chain of several): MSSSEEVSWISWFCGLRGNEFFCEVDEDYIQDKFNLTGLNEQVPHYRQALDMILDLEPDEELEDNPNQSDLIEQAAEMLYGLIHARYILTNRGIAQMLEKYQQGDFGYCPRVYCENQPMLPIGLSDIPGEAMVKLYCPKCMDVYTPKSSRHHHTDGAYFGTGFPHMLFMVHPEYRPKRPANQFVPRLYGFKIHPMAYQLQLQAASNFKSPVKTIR
Chain of UniProt P62937 (P62937 whole entry, looked up): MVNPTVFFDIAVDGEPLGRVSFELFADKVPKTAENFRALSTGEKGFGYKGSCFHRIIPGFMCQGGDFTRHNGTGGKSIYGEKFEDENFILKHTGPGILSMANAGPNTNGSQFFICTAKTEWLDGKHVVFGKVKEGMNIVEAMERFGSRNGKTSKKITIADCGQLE
Chain of UniProt P62253 (P62253 whole entry): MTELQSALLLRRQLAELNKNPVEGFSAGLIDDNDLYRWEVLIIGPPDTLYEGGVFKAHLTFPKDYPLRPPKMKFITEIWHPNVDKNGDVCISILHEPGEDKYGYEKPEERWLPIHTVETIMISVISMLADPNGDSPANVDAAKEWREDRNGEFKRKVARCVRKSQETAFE

Target	NP40-soluble protein abundance (concentration: 1mM)	NP40-soluble protein abundance (concentration: 2mM)	NP40-soluble protein abundance (concentration: 4mM)	NP40-soluble protein abundance (concentration: 6mM)	NP40-soluble protein abundance (concentration: 8mM)	NP40-soluble protein abundance (concentration: 10mM)
UniProt P49903|P49903-2	1 ± 0.039	0.992 ± 0.02	0.962 ± 0.049	0.979 ± 0.068	0.966 ± 0.052	0.96 ± 0.042
UniProt P06576|F8W0P7	0.822 ± 0.18	1.04 ± 0.22	0.825 ± 0.21	1.07 ± 0.2	1.05 ± 0.16	0.814 ± 0.21
XPA (UniProt P23025)	0.975 ± 0.021	0.979 ± 0.033	0.965 ± 0.054	1.02 ± 0.027	0.954 ± 0.1	0.968 ± 0.05
LSM11 (UniProt P83369)	1.32 ± 0.26	1.26 ± 0.15	1.4 ± 0.17	1.62 ± 0.32	1.46 ± 0.2	1.69 ± 0.4
VAMP7 (UniProt P51809)	0.955 ± 0.046	0.958 ± 0.05	0.938 ± 0.028	0.894 ± 0.1	0.943 ± 0.044	0.945 ± 0.044
UniProt P67870|Q5SRQ6	0.972 ± 0.024	1 ± 0.021	1.013 ± 0.0063	1.05 ± 0.067	1.07 ± 0.019	1.04 ± 0.017
UniProt P54274|P54274-2	1.14 ± 0.12	1.27 ± 0.17	1.43 ± 0.17	1.69 ± 0.26	1.58 ± 0.25	1.88 ± 0.35
GSTM2 (UniProt P28161)	0.96 ± 0.07	0.952 ± 0.054	0.886 ± 0.043	0.889 ± 0.035	0.911 ± 0.058	0.861 ± 0.056
UniProt P18583|P18583-5|P18583-7|P18583-9	1.28 ± 0.057	1.3 ± 0.075	1.36 ± 0.099	1.49 ± 0.14	1.45 ± 0.095	1.55 ± 0.13
UniProt Q01543|Q01543-3|Q01543-2	0.989 ± 0.05	0.997 ± 0.013	0.996 ± 0.032	1.01 ± 0.048	0.969 ± 0.033	0.9608 ± 0.0033
RHOA (UniProt P61586)	0.996 ± 0.14	1.01 ± 0.078	0.968 ± 0.06	1.09 ± 0.069	0.939 ± 0.023	0.944 ± 0.027
UniProt P49761|P49761-1|P49761-3	1.317 ± 0.008	1.56 ± 0.035	1.54 ± 0.018	1.43 ± 0.13	1.81 ± 0.23	2.065 ± 0.019
CDK6 (UniProt Q00534)	0.984 ± 0.047	0.999 ± 0.051	0.988 ± 0.05	0.955 ± 0.058	0.966 ± 0.041	0.974 ± 0.064
GAA (UniProt P10253)	0.981 ± 0.012	1.01 ± 0.021	1 ± 0.028	0.972 ± 0.015	0.962 ± 0.055	0.997 ± 0.033
HSP90AB1 (UniProt P08238)	1.01 ± 0.063	0.99 ± 0.052	0.983 ± 0.05	0.928 ± 0.069	0.953 ± 0.022	0.964 ± 0.064
UniProt P62253	1.06 ± 0.053	1.05 ± 0.071	1 ± 0.07	1.01 ± 0.11	1.03 ± 0.097	0.947 ± 0.049
UniProt O75400|O75400-2	1.35 ± 0.075	1.44 ± 0.086	1.65 ± 0.097	2.14 ± 0.13	2.39 ± 0.13	2.62 ± 0.2
UniProt P26368|P26368-2	1.96 ± 0.078	1.99 ± 0.078	2.01 ± 0.076	2.06 ± 0.032	2.11 ± 0.079	2.09 ± 0.12
UniProt P61201|P61201-2	0.9548 ± 0.0092	0.945 ± 0.031	0.9178 ± 0.005	0.968 ± 0.03	0.912 ± 0.043	0.916 ± 0.026
P0DN76|Q01081|Q01081-2 (UniProt Q01081+P0DN76)	2.11 ± 0.23	2.14 ± 0.2	2.22 ± 0.17	2.36 ± 0.16	2.27 ± 0.11	2.24 ± 0.17

Target	NP40-soluble protein abundance (concentration: 1mM)	NP40-soluble protein abundance (concentration: 2mM)	NP40-soluble protein abundance (concentration: 4mM)	NP40-soluble protein abundance (concentration: 6mM)	NP40-soluble protein abundance (concentration: 8mM)	NP40-soluble protein abundance (concentration: 10mM)
UniProt P09471-2	1.04 ± 0.059	0.979 ± 0.043	0.949 ± 0.052	0.975 ± 0.1	0.9637 ± 0.0096	0.969 ± 0.014
GCSH (UniProt P23434)	0.985 ± 0.048	0.971 ± 0.024	0.986 ± 0.051	1.03 ± 0.05	0.915 ± 0.051	0.927 ± 0.092
CRTAP (UniProt O75718)	1.11 ± 0.024	1.14 ± 0.032	1.16 ± 0.024	1.19 ± 0.034	1.19 ± 0.033	1.2 ± 0.052
UniProt P12268|H0Y4R1	1.14 ± 0.2	0.858 ± 0.18	0.957 ± 0.03	0.745 ± 0.14	0.636 ± 0.064	0.587 ± 0.058
GALT (UniProt P07902)	0.994 ± 0.016	0.972 ± 0.068	0.983 ± 0.053	0.9753 ± 0.0077	0.935 ± 0.029	0.947 ± 0.02
UniProt Q01196|Q01196-8|Q01196-2	1.07 ± 0.026	1.08 ± 0.024	1.11 ± 0.016	1.17 ± 0.034	1.15 ± 0.028	1.21 ± 0.034
UniProt O96028|O96028-3|O96028-5	1.31 ± 0.054	1.45 ± 0.072	1.54 ± 0.11	1.62 ± 0.12	1.62 ± 0.12	1.74 ± 0.18
UniProt P50750-2|P50750	1.18 ± 0.047	1.26 ± 0.047	1.38 ± 0.018	1.47 ± 0.13	1.64 ± 0.058	1.7 ± 0.1
PFN1 (UniProt P07737)	0.941 ± 0.059	0.934 ± 0.049	0.918 ± 0.027	0.92 ± 0.059	0.891 ± 0.015	0.911 ± 0.034
ZBTB11 (UniProt O95625)	1.03 ± 0.057	1.004 ± 0.0071	1.03 ± 0.053	0.949 ± 0.021	0.97 ± 0.015	0.979 ± 0.04
CCNA2 (UniProt P20248)	0.998 ± 0.059	0.977 ± 0.027	0.993 ± 0.017	1.03 ± 0.046	0.9881 ± 0.0022	0.995 ± 0.05
UniProt P59190	1.18 ± 0.054	2.37 ± 1.5	1.25 ± 0.21	1.16 ± 0.23	1.22 ± 0.2	1.18 ± 0.15
UniProt P08134|Q5JR08	0.974 ± 0.053	0.998 ± 0.031	0.975 ± 0.024	1 ± 0.05	0.957 ± 0.067	0.971 ± 0.027
SPN (UniProt P16150)	0.828 ± 0.17	0.803 ± 0.16	0.812 ± 0.13	0.835 ± 0.14	0.765 ± 0.094	0.71 ± 0.2
PRPF6 (UniProt O94906)	1.31 ± 0.017	1.5 ± 0.12	1.79 ± 0.13	1.97 ± 0.2	2.18 ± 0.15	2.36 ± 0.21
UniProt P28908|P28908-3	0.986 ± 0.073	0.999 ± 0.0037	1.08 ± 0.13	0.992 ± 0.073	0.951 ± 0.041	0.964 ± 0.026
CTCF (UniProt P49711)	1.02 ± 0.027	0.993 ± 0.036	0.972 ± 0.034	0.895 ± 0.046	0.927 ± 0.032	0.894 ± 0.027
HMGN2 (UniProt P05204)	1.06 ± 0.36	1.27 ± 0.42	1.29 ± 0.44	1.67 ± 0.9	1.55 ± 0.41	2.08 ± 1.5
AKR1A1 (UniProt P14550)	0.989 ± 0.046	0.979 ± 0.047	0.956 ± 0.048	0.959 ± 0.086	0.986 ± 0.059	0.944 ± 0.05
UniProt P62937|P62937-2	0.914 ± 0.063	1.02 ± 0.05	0.894 ± 0.091	0.992 ± 0.084	0.882 ± 0.11	0.962 ± 0.056

Target	NP40-soluble protein abundance (concentration: 1mM)	NP40-soluble protein abundance (concentration: 2mM)	NP40-soluble protein abundance (concentration: 4mM)	NP40-soluble protein abundance (concentration: 6mM)	NP40-soluble protein abundance (concentration: 8mM)	NP40-soluble protein abundance (concentration: 10mM)
FBL (UniProt P22087)	1.11 ± 0.075	1.13 ± 0.058	1.25 ± 0.047	1.544 ± 0.0074	1.93 ± 0.025	2.51 ± 0.15
TOP1 (UniProt P11387)	1.05 ± 0.019	1.088 ± 0.0094	1.22 ± 0.028	1.42 ± 0.035	1.599 ± 0.0062	1.78 ± 0.074
UniProt P08621|P08621-2	1.33 ± 0.049	1.42 ± 0.083	1.59 ± 0.078	1.74 ± 0.096	1.88 ± 0.077	1.97 ± 0.14
UniProt P06493	1.05 ± 0.054	1.06 ± 0.053	1.03 ± 0.063	1.03 ± 0.1	1.05 ± 0.058	1.05 ± 0.015
CCT8 (UniProt P50990)	0.976 ± 0.029	0.909 ± 0.033	0.823 ± 0.036	0.86 ± 0.12	0.842 ± 0.081	0.835 ± 0.063
GALK2 (UniProt Q01415)	0.938 ± 0.068	0.975 ± 0.073	0.985 ± 0.012	0.86 ± 0.12	0.956 ± 0.066	0.968 ± 0.037
TPMT (UniProt P51580)	1 ± 0.084	1 ± 0.077	0.985 ± 0.064	0.954 ± 0.12	0.992 ± 0.057	0.979 ± 0.044
SFPQ (UniProt P23246)	1.125 ± 0.0082	1.302 ± 0.0053	1.67 ± 0.042	1.72 ± 0.18	1.81 ± 0.11	1.68 ± 0.17
HSPA4L (UniProt O95757)	0.964 ± 0.015	0.9785 ± 0.0092	0.951 ± 0.018	0.987 ± 0.018	0.937 ± 0.036	0.949 ± 0.019
MRPS25 (UniProt P82663)	0.942 ± 0.092	0.951 ± 0.066	0.96 ± 0.043	0.881 ± 0.09	0.915 ± 0.081	0.928 ± 0.078
BANF1 (UniProt O75531)	5.83 ± 1.6	5.36 ± 0.56	5.89 ± 1.4	6.26 ± 1.4	5.6 ± 0.81	5.02 ± 1.8
UniProt Q02880-2	1.28 ± 0.061	1.36 ± 0.045	1.57 ± 0.067	1.73 ± 0.13	1.99 ± 0.11	2.07 ± 0.057
SRM (UniProt P19623)	1.03 ± 0.12	1.01 ± 0.1	1 ± 0.083	0.929 ± 0.12	0.998 ± 0.071	0.997 ± 0.068
RFC3 (UniProt P40938)	1.25 ± 0.036	1.3 ± 0.041	1.31 ± 0.041	1.31 ± 0.039	1.35 ± 0.061	1.36 ± 0.046
CD53 (UniProt P19397)	0.898 ± 0.042	0.833 ± 0.05	0.85 ± 0.06	0.832 ± 0.049	0.823 ± 0.07	0.791 ± 0.093
UniProt P25398	0.879 ± 0.058	0.861 ± 0.073	0.813 ± 0.071	0.817 ± 0.087	0.761 ± 0.043	0.779 ± 0.061
UniProt Q01082|Q01082-3	0.887 ± 0.029	0.899 ± 0.014	0.928 ± 0.03	1.05 ± 0.037	1.04 ± 0.06	1.07 ± 0.048
UniProt Q06787-5|Q06787-6|Q06787-8|Q06787|Q06787-3|Q06787-7|Q06787-9|R9WNI0	1.16 ± 0.14	1.27 ± 0.1	1.56 ± 0.17	1.83 ± 0.13	2.14 ± 0.19	2.48 ± 0.15
PPP2CA (UniProt P67775)	0.959 ± 0.061	0.925 ± 0.0053	0.908 ± 0.021	0.962 ± 0.033	0.9033 ± 0.007	0.9 ± 0.085
IARS (UniProt P41252)	1.1 ± 0.14	1 ± 0.072	0.974 ± 0.058	0.905 ± 0.059	1.05 ± 0.035	0.975 ± 0.078
